High-throughput results from PubChem.
697 NFkB inh = inhibitors of PMA/ionomycin-induced NF-kB reporter, 697 cells, primary screen, B-cell NF-kB inhibitor project, cell-based, luminescence, uHTS | 697 B-cell NF-kB luciferase reporter, 16 h | 330,000 tested, 0.33% active | AID 435022, 2010 | inhibition, % at 4 µM; in the data active = inhibition above about 35%
KLF5 inhibitor = KLF5 expression inhibitors, primary screen, DLD-1 cells, luminescence; DLD-1 KLF5 promoter-luciferase reporter; inhibition, % at 5 µM; 290,000 tested, 0.23% active; AID 1700, 2009;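 active = inhibition above a per-plate limit of that plate's mean compound inhibition plus 3 SD, cut at about 60% in these data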;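 also: 0% = DMSO wells and 100% = LY294002 at 200 µM; higher means less KLF5 promoter-driven luciferase light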
Jurkat NFkB inh = inhibitors of induced NF-kB luciferase reporter, primary screen, TCR NF-kB activation inhibitor project, cell-based, luminescence, uHTS; 330,000 tested, 0.53% active; inhibition, % at 4 µM; Jurkat, PMA/ionomycin-induced NF-kB luciferase reporter; in the data active = inhibition above about 50%
Gli-Sufu antag = Gli-Sufu pathway antagonists, primary screen, luciferase luminescence, Sufu-KO-LIGHT cells, uHTS. 340,000 tested, 0.74% active. AID 588413, 2011. Sufu-KO-LIGHT fibroblasts, Gli luciferase reporter luminescence. inhibition, % at 5 µM;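 active = inhibition above about 55%, limit read from the data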;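 also: 0% = DMSO-treated cells and 100% = wells with medium but no cells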
Mdm2-MdmX inh = inhibitors of human Mdm2-MdmX association, primary screen, cell-based, luminescence, split luciferase, SaOS-2, uHTS; Protein Mdm4 (Homo sapiens) + E3 ubiquitin-protein ligase Mdm2 (Homo sapiens), …; SaOS-2 split-luciferase Mdm2/MdmX complementation; inhibition, % at 8 µM; 330,000 tested, 3% active; AID 485346, 2010;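 active = inhibition of at least 50% at 8 µM in the primary screen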
aSyn 5UTR inh = MLPCN primary screen, SNCA 5' untranslated region. alpha-synuclein 5'UTR reporter, inhibitor activity. 300,000 tested, 0.82% active. inhibition, % (tested at 7.5 µM); in the data active = inhibition above about 60%; inconclusive = no clear call, values can overlap the other calls;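 also: H4 neuroglioblastoma cells stably carrying SNCA 5'UTR luciferase fusion; 0% = DMSO wells and 100% = positive control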
Mdm2 MdmX conf = Mdm2-MdmX complex disruptors, retested hits, confirmation, luminescence, single concentration. shares compounds with Mdm2-MdmX inh. inhibition, % at 8 µM. 10,000 tested, 55% active. Mdm2-MdmX binding, luminescent assay; in the data active = inhibition above about 40%
Full FLuc ctr = full-length luciferase signal inhibition, confirmation, counter-screen for Mdm2/MdmX interaction inhibitor project, cell-based, single concentration, SaOS-2 | shares compounds with Mdm2-MdmX inh | SaOS-2 full-length luciferase counterscreen, luminescence | 6,200 tested, 77% active | inhibition, % at 8 µM | AID 504607, 2011;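 active = mean inhibition at 8 µM reaching about 37%, which flags the compound as non-specific, limit read from the data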;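 also: p53-null SaOS-2 cells with luciferase driven by a doxycycline-inducible promoter; compound on cells about two nights before reading with doxycycline added after day one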
The depositor's hits bear a star; ? = inconclusive; / = no result shown. Only some compounds are listed: those with a hit (about 4.1% of all), similar ones and a draw of the others.

SMILES | 697 NFkB inh | KLF5 inhibitor | Jurkat NFkB inh | Gli-Sufu antag | Mdm2-MdmX inh | aSyn 5UTR inh | Mdm2 MdmX conf | Full FLuc ctr
CC1(C)CC(=O)c2sc(N3CCCCC3)nc2C1 | -27 | -116 | -45 | 8 | -11 | -91 | / | /
CCCCCCC(=O)N1C/C=C\C(c2ccc(OC)cc2)N(Cc2ccc(F)cc2)C(=O)[C@H]1Cc1ccccc1 (stereo not given in full) | -13 | / | 10 | 4 | 72* | 47 | 40 | 62*
Cc1nc(Nc2cnc(/C=C/c3cc(C(=O)Nc4cccc(C(F)(F)F)c4)ccc3C)cn2)cc(N2CCNCC2)n1 | 20 | -5 | 9 | -3 | 90* | 81* | 52* | 49*
CN(Cc1ccco1)c1ncnc2ccc(-c3ccc4c(c3)OCO4)cc12 | -54 | / | 9 | -28 | 42 | / | / | /
CCCN1CCN(C(=O)C2CCN(S(=O)(=O)c3c(C)noc3/C=C/c3ccc(C)cc3)CC2)CC1 | 3 | -6 | 23 | 17 | 58* | 2 | 15 | /
COc1ccc(C(C)NCCC(c2ccc(OC(C)C)cc2)c2ccccc2OC)cc1 (stereo not given) | -1 | 1 | 14 | 3 | 99* | 93* | 69* | 56*
Cc1ccc(OCC(=O)NNC(=O)C2CCN(c3ncnc4sc(C)c(C)c34)CC2)cc1 | 7 | / | 6 | -6 | 27 | 0 | / | /
CCN(CC)CCCCCCCCOC(=O)c1cc(OC)c(OC)c(OC)c1 | -23 | / | -14 | 7 | 50* | / | 28 | /
CS(=O)(=O)c1ccc(C(=O)OCc2nnc(-c3ccc(Cl)cc3)o2)cc1[N+](=O)[O-] | 20 | -8 | 5 | -13 | 96* | -23 | 60* | 15
CCOC(=O)C1(CCc2ccccc2)CCN(Cc2ccc(OC)cc2)CC1 | -28 | -30 | -6 | 22 | 14 | -45 | / | /
COc1cc(-c2nc3cnccn3c2Nc2ccc(C(C)C)cc2)ccc1O | -52 | 13 | -11 | 10 | 34 | -1 | / | /
COCc1ccc(CN2CCCC(C(=O)Nc3ccc(-c4cscn4)cc3)C2)o1 (stereo not given) | 11 | -19 | -1 | 4 | 8 | -1 | / | /
CCOc1ccc(Nc2nnc(SCc3nc4ccccc4c(=O)[nH]3)s2)cc1 | -14 | -52 | -7 | 8 | 63* | 10 | 23 | /
CC1(C)COC(/C=C/c2cccc([N+](=O)[O-])c2)=N1 | 8 | -11 | 9 | -6 | 79* | -37 | 72* | 39*
CC(=O)N1CCc2cc(S(=O)(=O)NC(C(=O)NCc3ccccc3)C(C)C)ccc21 (stereo not given) | 16 | -9 | 5 | 2 | 8 | 12 | / | /
C[C@@H](C[C@@H](O)[C@H](O)C(C)(C)O)[C@@H]1CC[C@]2(C)C3=CC[C@H]4C(C)(C)C(=O)CC[C@]4(C)[C@H]3CC[C@@]12C | 7 | 8 | 26 | 31 | 51* | -4 | 40* | 96*
COc1cccc(-c2nc(C(=O)NCC3CCCO3)cc3c2[nH]c2ccccc23)c1 (stereo not given) | 25 | -29 | -13 | 15 | 65* | 2 | 25 | /
O=C(N/N=C/c1ccccc1)c1ccc2c(c1)OCO2 | -103 | -26 | -83 | -80 | -74 | -42 | / | /
C=CCn1c(Sc2ncc([N+](=O)[O-])s2)n[nH]c1=O | -3 | -4 | 19 | -1 | 66* | -11 | 88* | 56*
Cc1ccc(S(=O)(=O)Nc2cccc3cccnc23)c([N+](=O)[O-])c1 | -62 | -6 | 47 | 61* | 100* | 71* | 75* | 54*
COc1ccccc1-c1nnc(Sc2nc([N+](=O)[O-])nn2C)o1 | 16 | -42 | 38 | 32 | 78* | -83 | 99* | 50*
CCCc1nnc(NC(=O)c2nc(S(=O)(=O)Cc3cccc(C)c3)ncc2Cl)s1 | -16 | 4 | 10 | 9 | 90* | -30 | 40 | 12
